Results filed as inconclusive are left out. Active and inactive are the calls of the source. Unless noted, the call rests on the fitted dose curve; in most records, active means well fitted curve in the direction sought with a large enough effect; inconclusive means small, poorly fitted or top-dose-only effect, or another doubt; inactive means no such curve, though single readings can be large; an effect the other way counts as inactive or inconclusive.
Columns and labels:
[1] = AP1 Signaling Pathway (AID 357; active means well fitted curve in either direction with a large enough effect, not every such curve was filed as active;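 further: ME-180 reporter cells stimulated with EGF at its EC50 level; on the % scale 0 is the no-effect control and ±100 the full control effect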)
Outline: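 In this screen, ME-180 cells in Opti-MEM with 0.5% dialyzed FBS received EC50 EGF and compound titrations for 5 h. AP-1 reporter beta-lactamase was detected via CCF4 ratio, giving AC50 for positive and negative modulators.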

[2] = NFAT Signaling Pathway (AID 444; active means well fitted curve in either direction with a large enough effect, not every such curve was filed as active;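 further: carbachol stimulus at about its EC50 of 1 µM final; on the % scale 0 is the no-effect control and ±100 the full control effect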); conditions: Jurkat NFAT-bla M1, carbachol, beta-lactamase ratio, 5 h; at 17.2 µM (top of the series) unless noted
Outline: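 Read-out: CCF4 FRET ratio (460 nm/530 nm) after 1 h RT dye loading, used for %activity and AC50 from titration series. Cells: Jurkat NFAT-β-lactamase/M1 line, treated with compound plus 1 uM carbachol for 5 h, 37 °C.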

[3] = Stat Signaling Pathway (AID 446; active means well fitted curve in either direction with a large enough effect, not every such curve was filed as active;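 further: ME-180 cervical cancer cells given 40 pM IL-6 alongside compound; SIE-controlled beta-lactamase reporter measured as 460/530 nm FRET emission ratio; on the % scale 0 is the no-effect control and ±100 the full control effect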)
Outline: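 Screening format detects activators and inhibitors alike: ME-180 SIE-bla cells stimulated at 40 pM IL-6 for 5 hrs with compound, then dual-emission beta-lactamase read at 405 nm excitation.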

[4] = biological target: Glucocorticoid receptor (Homo sapiens) (UniProt P04150); assay: GR-GFP Redistribution (AID 450;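 active means compounds whose dose series gives a full or clear partial fitted curve of increased nuclear translocation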; further: potency means the concentration at half of the fitted maximal effect); conditions: U2OS GR-GFP nuclear translocation, laser cytometry, 2 h
[5] = biological target: Glucocorticoid receptor (Homo sapiens) (UniProt P04150); assay: GR-EFC Redistribution (AID 451; calls by dose curve; further: potency means the concentration at half of the fitted maximal effect); conditions: CHO-K1 GR-EFC translocation, beta-gal luminescence, 2 h
Outline: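 Translocation of GR-ED fusion to nuclear EA restores b-gal, read by luminescence after 1 h room-temperature detection. Engineered CHO-K1 biosensor cells, 1,000/well, exposed 2 h at 37 C to titrations up to 46 uM final.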

[6] = biological target: Mitogen-activated protein kinase 10 (Mus musculus) (UniProt Q61831); assay: JNK3 AlphaScreen Assay (AID 530; active means well fitted curve in either direction with a large enough effect, not every such curve was filed as active;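 further: kinase came from lysate of stimulated human HepG2 cells; signal reports phosphorylation of biotinylated GST-cJun 1-79 at Ser73 with 10 µM ATP; on the % scale 0 is the no-effect control and ±100 the full control effect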)
Outline: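 Room-temperature AlphaScreen kinase assay; pre-activated HepG2 lysate as JNK3 source, biotin-GST-cJun(1-79) substrate, 10 uM ATP, compound 15 min preincubation.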

[7] = biological target: 3',5'-cyclic-AMP phosphodiesterase 4B (Homo sapiens) (UniProt Q07343); assay: qHTS Assay for Inhibitors of PDE-IV (AID 607; active means well fitted activation curve with a large enough effect in the main read-out, with a control signal flat, not every such curve was filed as active; further: % of control where 0% means no effect)
Outline: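 The readout is membrane depolarisation from a cAMP-sensing CNG channel, detected with a potential dye at ex 535/em 590. Cells were HEK293-derived (endogenous PDE-IV) at 1000 cells/well, titrated up to 22.9 uM final.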

[8] = biological target: ATP-dependent 6-phosphofructokinase (Trypanosoma brucei brucei) (UniProt O15648); assay: qHTS Assay to Find Inhibitors of T. brucei phosphofructokinase: hit validation (AID 492961)
Outline: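 In this biochemical qHTS validation, titrated compounds were tested against 1.25 nM PFK with 0.1 mM ATP and 0.5 mM F6P. Percent activity came from controls lacking or containing enzyme.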

[9] = biological target: Ubiquitin carboxyl-terminal hydrolase 1 (Homo sapiens) (UniProt O94782); assay: Inhibitors of USP1/UAF1: Pilot qHTS (AID 504865);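 further: rhodamine fluorescence freed from ubiquitin-rhodamine substrate followed over time; top concentration of the series differs between compounds; on the % scale 0 is the no-effect control and ±100 the full control effect; nearly all actives have a fitted effect of over 35% in size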
Outline: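 Deubiquitinase activity followed as kinetic rhodamine fluorescence release from 150 nM Ub-Rho. 1 nM USP1/UAF1 with compound, after 15 min room-temperature preincubation, in HEPES pH 7.8 buffer containing TCEP, EDTA, BSA and Tween-20.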

[10] = biological target: Luciferin 4-monooxygenase (Photinus pyralis) (UniProt P08659); assay: Biochemical firefly luciferase enzyme assay for NPC (AID 624030);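 further: purified P. pyralis luciferase at 10 nM with luciferin and ATP substrate; 0% = DMSO and -100% = full luciferase inhibition by PTC124 control; nearly all actives have a fitted effect of over 70% in size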
Outline: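 Direct inhibition of firefly luciferase enzyme (10 nM final, 50 mM Tris Acetate) assessed by luminescence within 5 minutes. Percent activity scaled between DMSO and PTC124 positive control, with concentration-effect curves classified by fit quality and response.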

[11] = S16 Schwann cell viability assay (CellTiter-Glo assay) (AID 624031);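 further: native untransfected S16 rat Schwann cells; cellular ATP luminescence as a viability measure; plate controls were DMSO-treated cells for no effect and cell-free wells for full effect; nearly all actives have a fitted effect of over 70% in size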
Outline: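 Parental S16 cells, 24 h compound, 37 °C. ATP-luminescence viability; DMSO = 0% activity, empty wells as reference; curves classified by fit quality and efficacy.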

[12] = S16 Schwann cell PMP22 intronic element firefly luciferase assay (AID 624032);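 further: plate controls were DMSO for no effect and PTC124 positive control mean for full effect; nearly all actives have a fitted effect of over 30% in size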
Outline: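 Luciferase reporter of PMP22 intronic-element expression in stably transfected S16 rat Schwann cells, read by ONE-Glo luminescence after 24 h compound exposure at 37 C. Activity scaled between DMSO (0%) and positive-control PTC124; concentration-effect curves quality-classified.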

[13] = qHTS profiling for inhibitors of Plasmodium falciparum proliferation (AID 504749);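 further: 0% = DMSO vehicle and full inhibition = artemisinin control; nearly all actives have a fitted effect of over 60% in size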; conditions: P. falciparum in erythrocytes, SYBR Green DNA, 72 h, at 12.8 µM (top of the series)
Outline: (§1)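 Three-day growth assay of blood-stage parasites in erythrocytes (0.3% parasitemia, 2.5% hematocrit) at 37 C, 5% CO2, quantified by SYBR Green DNA staining after overnight detergent lysis.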

3D7 = assay: as above; conditions: P. falciparum in erythrocytes, SYBR Green DNA, 72 h; series mostly up to 12.8 µM
Outline: as §1

7G8 = assay: as above; conditions: P. falciparum in erythrocytes, SYBR Green DNA, 72 h; series mostly up to 12.8 µM
Outline: as §1

AA1029 = assay: as above; conditions: P. falciparum in erythrocytes, SYBR Green DNA, 72 h; series mostly up to 12.8 µM
Outline: as §1

AS120 = assay: as above; conditions: P. falciparum in erythrocytes, SYBR Green DNA, 72 h; series mostly up to 12.8 µM
Outline: as §1

ATS189 = assay: as above; conditions: P. falciparum in erythrocytes, SYBR Green DNA, 72 h; series mostly up to 12.8 µM
Outline: as §1

ATS95 = assay: as above; conditions: P. falciparum in erythrocytes, SYBR Green DNA, 72 h; series mostly up to 12.8 µM
Outline: as §1

C2A = assay: as above; conditions: P. falciparum in erythrocytes, SYBR Green DNA, 72 h; series mostly up to 12.8 µM
Outline: as §1

CP185 = assay: as above; conditions: P. falciparum in erythrocytes, SYBR Green DNA, 72 h; series mostly up to 12.8 µM
Outline: as §1

CP191 = assay: as above; conditions: P. falciparum in erythrocytes, SYBR Green DNA, 72 h; series mostly up to 12.8 µM
Outline: as §1

CP192 = assay: as above; conditions: P. falciparum in erythrocytes, SYBR Green DNA, 72 h; series mostly up to 12.8 µM
Outline: as §1

CP194 = assay: as above; conditions: P. falciparum in erythrocytes, SYBR Green DNA, 72 h; series mostly up to 12.8 µM
Outline: as §1

CP201 = assay: as above; conditions: P. falciparum in erythrocytes, SYBR Green DNA, 72 h; series mostly up to 12.8 µM
Outline: as §1

CP203 = assay: as above; conditions: P. falciparum in erythrocytes, SYBR Green DNA, 72 h; series mostly up to 12.8 µM
Outline: as §1

CP211 = assay: as above; conditions: P. falciparum in erythrocytes, SYBR Green DNA, 72 h; series mostly up to 12.8 µM
Outline: as §1

CP215 = assay: as above; conditions: P. falciparum in erythrocytes, SYBR Green DNA, 72 h; series mostly up to 12.8 µM
Outline: as §1

CP217 = assay: as above; conditions: P. falciparum in erythrocytes, SYBR Green DNA, 72 h; series mostly up to 12.8 µM
Outline: as §1

CP237 = assay: as above; conditions: P. falciparum in erythrocytes, SYBR Green DNA, 72 h; series mostly up to 12.8 µM
Outline: as §1

CP238 = assay: as above; conditions: P. falciparum in erythrocytes, SYBR Green DNA, 72 h; series mostly up to 12.8 µM
Outline: as §1

CP247 = assay: as above; conditions: P. falciparum in erythrocytes, SYBR Green DNA, 72 h; series mostly up to 12.8 µM
Outline: as §1

CP250 = assay: as above; conditions: P. falciparum in erythrocytes, SYBR Green DNA, 72 h; series mostly up to 12.8 µM
Outline: as §1

CP252 = assay: as above; conditions: P. falciparum in erythrocytes, SYBR Green DNA, 72 h; series mostly up to 12.8 µM
Outline: as §1

CP256 = assay: as above; conditions: P. falciparum in erythrocytes, SYBR Green DNA, 72 h; series mostly up to 12.8 µM
Outline: as §1

Chain of Glucocorticoid receptor (Homo sapiens) (P04150 whole entry, looked up, the tested form may be a part): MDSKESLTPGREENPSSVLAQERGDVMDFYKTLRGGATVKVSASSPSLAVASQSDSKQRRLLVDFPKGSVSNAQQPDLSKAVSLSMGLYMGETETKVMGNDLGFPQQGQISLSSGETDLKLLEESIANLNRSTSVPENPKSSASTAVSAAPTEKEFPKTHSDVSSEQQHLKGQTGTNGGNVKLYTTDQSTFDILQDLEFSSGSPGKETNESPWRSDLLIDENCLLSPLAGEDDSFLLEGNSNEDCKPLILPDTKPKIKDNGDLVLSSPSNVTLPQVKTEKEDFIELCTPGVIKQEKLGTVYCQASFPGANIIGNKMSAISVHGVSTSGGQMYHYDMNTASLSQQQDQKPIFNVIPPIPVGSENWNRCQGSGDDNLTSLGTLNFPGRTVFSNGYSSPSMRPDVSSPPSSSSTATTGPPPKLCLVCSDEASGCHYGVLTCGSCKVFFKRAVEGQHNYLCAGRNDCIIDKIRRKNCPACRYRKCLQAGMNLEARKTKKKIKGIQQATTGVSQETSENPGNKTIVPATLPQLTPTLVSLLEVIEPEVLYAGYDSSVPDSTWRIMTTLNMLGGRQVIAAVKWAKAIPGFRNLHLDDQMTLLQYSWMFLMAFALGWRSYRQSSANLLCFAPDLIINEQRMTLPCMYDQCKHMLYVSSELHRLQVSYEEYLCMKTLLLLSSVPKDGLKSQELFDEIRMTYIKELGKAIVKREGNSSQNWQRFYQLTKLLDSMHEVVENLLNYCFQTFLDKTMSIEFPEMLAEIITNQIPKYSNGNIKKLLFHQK
Chain of ATP-dependent 6-phosphofructokinase (Trypanosoma brucei brucei) (O15648 whole entry, looked up): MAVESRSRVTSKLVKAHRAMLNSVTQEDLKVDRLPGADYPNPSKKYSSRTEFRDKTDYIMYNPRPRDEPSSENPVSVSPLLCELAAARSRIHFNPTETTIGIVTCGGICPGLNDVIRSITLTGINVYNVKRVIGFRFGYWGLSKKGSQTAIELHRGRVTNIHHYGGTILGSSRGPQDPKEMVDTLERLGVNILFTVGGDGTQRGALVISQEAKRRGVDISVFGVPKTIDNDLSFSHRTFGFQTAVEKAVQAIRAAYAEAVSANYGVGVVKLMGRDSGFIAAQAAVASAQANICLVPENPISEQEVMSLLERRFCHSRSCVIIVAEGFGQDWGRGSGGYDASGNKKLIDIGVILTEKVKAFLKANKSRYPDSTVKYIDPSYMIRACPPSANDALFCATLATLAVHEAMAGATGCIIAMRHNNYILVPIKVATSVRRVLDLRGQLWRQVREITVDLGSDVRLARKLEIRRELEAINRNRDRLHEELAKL
Chain of Ubiquitin carboxyl-terminal hydrolase 1 (Homo sapiens) (O94782 whole entry, looked up): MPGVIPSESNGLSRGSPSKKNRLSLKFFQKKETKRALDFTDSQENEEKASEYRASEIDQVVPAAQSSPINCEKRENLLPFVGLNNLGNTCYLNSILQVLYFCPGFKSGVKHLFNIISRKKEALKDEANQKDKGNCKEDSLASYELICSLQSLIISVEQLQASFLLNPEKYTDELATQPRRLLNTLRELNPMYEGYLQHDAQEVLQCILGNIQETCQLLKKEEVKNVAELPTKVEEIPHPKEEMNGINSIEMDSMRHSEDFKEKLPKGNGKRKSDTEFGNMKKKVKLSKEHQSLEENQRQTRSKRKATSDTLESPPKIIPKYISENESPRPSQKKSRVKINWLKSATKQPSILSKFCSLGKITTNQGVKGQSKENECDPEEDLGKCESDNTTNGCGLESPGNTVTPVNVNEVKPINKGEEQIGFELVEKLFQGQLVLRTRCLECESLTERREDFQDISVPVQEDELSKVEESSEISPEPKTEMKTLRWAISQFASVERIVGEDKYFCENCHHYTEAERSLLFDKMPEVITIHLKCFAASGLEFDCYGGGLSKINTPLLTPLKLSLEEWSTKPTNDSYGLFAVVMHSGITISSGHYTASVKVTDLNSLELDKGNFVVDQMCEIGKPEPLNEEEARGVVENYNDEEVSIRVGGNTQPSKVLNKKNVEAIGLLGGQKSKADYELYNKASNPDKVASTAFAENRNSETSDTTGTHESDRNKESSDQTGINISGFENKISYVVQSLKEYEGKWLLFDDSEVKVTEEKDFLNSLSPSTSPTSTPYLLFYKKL
Chain of 3',5'-cyclic-AMP phosphodiesterase 4B (Homo sapiens) (Q07343 whole entry, looked up): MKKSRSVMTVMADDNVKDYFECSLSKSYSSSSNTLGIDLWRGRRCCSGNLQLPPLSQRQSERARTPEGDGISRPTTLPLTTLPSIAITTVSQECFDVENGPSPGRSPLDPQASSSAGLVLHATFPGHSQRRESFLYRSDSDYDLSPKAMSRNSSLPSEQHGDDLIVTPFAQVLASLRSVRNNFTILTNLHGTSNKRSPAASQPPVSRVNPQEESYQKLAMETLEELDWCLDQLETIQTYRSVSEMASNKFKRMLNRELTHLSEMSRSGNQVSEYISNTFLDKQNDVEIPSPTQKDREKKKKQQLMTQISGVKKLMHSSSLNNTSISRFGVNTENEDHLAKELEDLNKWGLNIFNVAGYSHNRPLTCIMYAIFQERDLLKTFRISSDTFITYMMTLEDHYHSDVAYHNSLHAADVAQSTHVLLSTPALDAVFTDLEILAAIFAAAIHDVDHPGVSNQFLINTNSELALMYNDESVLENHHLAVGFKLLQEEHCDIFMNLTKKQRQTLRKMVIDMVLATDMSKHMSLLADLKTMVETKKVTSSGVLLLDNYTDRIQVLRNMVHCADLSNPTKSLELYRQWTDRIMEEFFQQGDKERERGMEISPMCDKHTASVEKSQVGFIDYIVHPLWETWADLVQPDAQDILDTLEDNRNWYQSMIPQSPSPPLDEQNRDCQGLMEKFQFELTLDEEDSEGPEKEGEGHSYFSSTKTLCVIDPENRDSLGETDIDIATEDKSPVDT
Chain of Luciferin 4-monooxygenase (Photinus pyralis) (P08659 whole entry, looked up): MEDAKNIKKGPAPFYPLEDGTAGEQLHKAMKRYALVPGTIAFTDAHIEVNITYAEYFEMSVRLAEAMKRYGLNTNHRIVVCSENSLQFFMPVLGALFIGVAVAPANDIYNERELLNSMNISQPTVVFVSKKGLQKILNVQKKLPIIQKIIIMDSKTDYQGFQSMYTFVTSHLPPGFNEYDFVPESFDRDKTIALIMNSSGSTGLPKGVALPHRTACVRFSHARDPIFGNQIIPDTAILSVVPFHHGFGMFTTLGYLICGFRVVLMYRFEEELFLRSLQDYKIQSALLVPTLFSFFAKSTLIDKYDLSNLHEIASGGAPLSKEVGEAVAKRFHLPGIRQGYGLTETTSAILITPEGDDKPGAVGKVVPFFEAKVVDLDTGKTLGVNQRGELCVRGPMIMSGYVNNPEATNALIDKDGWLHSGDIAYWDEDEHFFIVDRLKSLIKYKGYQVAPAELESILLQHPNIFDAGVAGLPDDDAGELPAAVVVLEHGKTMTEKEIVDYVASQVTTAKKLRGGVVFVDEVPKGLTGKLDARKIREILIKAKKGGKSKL

COc1ccc(OC)c([C@H](O)CNC(=O)CN)c1
inactive: outcome [1] | activity change, negative = inhibition [2] -3.71% | outcome [3] | Potency [4] > 20.6 µM | Potency [5] > 20.6 µM | Potency [6] | outcome [7] | outcome [8] | Potency [9] | Potency [10] | outcome [11] | Potency [12] | activity, negative = inhibition ([13]; parasite line A) -3.94% | activity, negative = inhibition ([13]; parasite line B) 1.53% | Potency (3D7) | Potency (7G8) | Potency (AA1029) | Potency (AS120) | Potency (ATS189) | Potency (ATS95) | Potency (C2A) | Potency (CP185) | Potency (CP191) | Potency (CP192) | Potency (CP194) | Potency (CP201) | Potency (CP203) | Potency (CP211) | Potency (CP215) | Potency (CP217) | Potency (CP237) | Potency (CP238) | Potency (CP247) | Potency (CP250) | Potency (CP252) | Potency (CP256)
